# Test results published in PubChem BioAssay (NCI).
# Compounds without any hit were thinned out: in the full panel of roughly 83,000, 20% have a hit.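 Single-concentration screen, 48 h exposure, 96-well plates. Endpoint: percent growth. Below 10 = active.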 Values without a mark were called inactive. The source made the active and inactive calls.
# Test system: HL-60(TB) leukemia
# Assay: NCI-60 one-dose screen, 48 h (100 = growth as untreated, 0 = no growth, -100 = all killed)
# Settings: 10 µM unless noted
row,Structure (SMILES),growth
1,CCCCCc1ccc(C)cc1OC(=O)CCl,114%
2,O=C(N/N=C\c1cc(Br)cc(Br)c1O)N/N=C/c1cc(Br)cc(Br)c1O,8.67% (active)
3,c1ccc(C(CC2=NCCCN2)c2ccccc2)cc1,71%
4,CCNC(=O)C#Cc1ccc2c(C(=Nc3ccc(CN(C)C)cc3)c3ccccc3)c(O)[nH]c2c1,-7.13% (active)
5,Cc1ccc(C(NC(=O)c2ccccc2)c2ccc3cccnc3c2O)cc1 (configuration not stated),-21% (active)
6,Cn1cc(-c2nc(-c3c[nH]c4ccccc34)cs2)c2cccnc21,6.19% (active)
7,C[C@]1(CO)C[C@@H](O)C[C@]2(C)[C@@H]1CC[C@@]13C[C@@H]4[C@@H](C[C@H]12)[C@]4(C)C3,103%
8,O=C(O)C(c1ccccc1)N1C(=O)CSC1=S (configuration not stated),129%
9,O=C(N/N=C/c1ccc2c(c1)OCO2)c1cnn2c1NC(c1ccccc1)C2 (configuration not stated),56.3%
10,Nc1c(C(=O)Nc2ccncc2)sc2nc3c(cc12)CCCCC3,55.5%
11,COC(=O)c1ccc(C2Nc3ccc(S(=O)(=O)Nc4ccc(C)c(C)c4)cc3C3OCCC23)cc1 (configuration not stated),59.3%
12,CCOC(=O)C1CCN(c2ccc(N3C[C@@H](CNCc4ccc(C(=N)N)cc4)OC3=O)cc2)CC1,101%
13,Cc1nccc2c3ccc(OCc4cn(Cc5ccc(Br)cc5)nn4)cc3n(CCCc3ccccc3)c12,89%
14,CCOC(=O)c1c(C)[nH]c(C(=O)CCC(=O)OC)c1C,94.9%
15,COc1ccc2nc(N=Nc3c(O)ccc4ccccc34)sc2c1,4.48% (active)
16,CCCCCCCCCCCCCCn1c2ccccc2c2c3c(c4c5cc(OC)ccc5oc4c21)C(=O)NC3=O,115%
17,CCC1=C(c2ccc(OC)cc2)C(C)(C)Oc2c1ccc(O)c2CN1CCCC1,-25.4% (active)
18,COc1cc(NCCCN)c2ncccc2c1,68%
19,Cc1cc(/C=C/c2ccc3cc(N(C)C)ccc3[n+]2C)c(C)n1-c1ccccc1,-26.1% (active)

row,Structure (SMILES),growth
1,CC1=C(C(=O)n2c3ccccc3c3ccccc32)C(c2cccc([N+](=O)[O-])c2)C(C(=O)n2c3ccccc3c3ccccc32)=C(C)N1,91%
2,NS(=O)(=O)Oc1ccc2c(ccn2C(=O)C23CC4CC(CC(C4)C2)C3)c1,97.6%
3,O=[N+]([O-])c1cc([N+](=O)[O-])c(NN=C(c2ccc(O)cc2)c2ccc(O)cc2)cc1Cl,12.7%
4,CC(=O)OC1CCC2(C)C(=CC3C4CCC(=O)C4(C)CCC32)C1 (configuration not stated),91%
5,O=C(N=C1C(=O)C2(CCCCC2)C2(N=C(c3ccccc3)OC2=O)C12CCCCC2)c1ccccc1 (configuration not stated),71.8%
6,COCCOC(=O)C1=C(C)NC(=S)NC1c1ccc2c(c1)OCO2 (configuration not stated),92.1%
7,S=C1N(c2ccccc2)CN(C2CCCCC2)CN1c1ccccc1,96.1%
8,O=C1C(Cl)=C(Nc2ccc3c(c2NC2=C(Cl)C(=O)c4ccccc4C2=O)C(=O)c2ccccc2C3=O)C(=O)c2ccccc21,-8.26% (active)
9,O=C1c2cccc3cccc(c23)C(=O)N1Nc1nc(N2CCOCC2)nc(N2CCN(c3ccccc3)CC2)n1,56.3%
10,Cc1nc2cnc(N)c(C#Cc3cncc(C(=O)Nc4ccc(CN5CCN(C)CC5)c(C(F)(F)F)c4)c3)c2nc1C,-16.4% (active)
11,COc1cc2cn3c4ccc(O)cc4nc(N)c3c2cc1OC,24.5%
12,C#C[C@]1(O)CC[C@H]2[C@@H]3CC=C4c5sc(-c6cccc(C)c6)nc5CC[C@]4(C)[C@H]3CC[C@@]21C,71.8%
13,CCc1nc2cc(F)c(/C=C/C(=O)NO)cc2c(=O)n1CCc1ccccc1,0.13% (active)
14,Nc1c(C(=O)c2ccccc2)sc2nc(-c3cc4ccccc4o3)cc(-c3ccc(Cl)cc3)c12,114%
15,CCN(CC)CCOC(=O)c1ccc(NC(=O)Nc2cccc(Cl)c2)cc1,103%
16,C=C1C(=O)O[C@H]2[C@H]1CC/C(Cn1cc(CNC(=O)Cc3cn(C(=O)c4ccc(Cl)cc4)c4ccc(OC)cc34)nn1)=C\CC[C@@]1(C)O[C@@H]21,-53.4% (active)
17,CN1CCN(Cc2ccc(NC(=O)c3[nH]ncc3Nc3ccnc4ccsc34)cc2)CC1,-17.8% (active)
18,CCN1C(=O)N(CC)C2C1NN=c1s/c(=C\c3ccc[nH]3)c(=O)n12 (configuration not stated),-48% (active)
